According to PubChem BioAssay:
Calls of active or inactive are those of the source.

assay: plasmodial surface anion channel blockers, osmotic lysis – cell-based, P. falciparum Indochina, OD700, 2 h, primary screen (AID 1155);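 note: lysis reports solute entry through the parasite surface anion channel PSAC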; conditions: P. falciparum Indochina infected erythrocytes, higher = more signal, called active from +8 up or from −8 down

Row | Compound | z-score
1 | CC1CC/C=C\[C@H]2OC34C=CCN(C(C)C)C(=O)[C@H]3N(C(C)CO)C(=O)[C@@H]4C2C(=O)O1 (some centres undefined) | 0.217 (inactive)
2 | [N-]=[N+]=NCc1ccccc1C[C@]1(C(=O)N2CCCCC2)COC(c2ccc(OCCCO)cc2)=N1 | 19.5 (active)
3 | O=C1NC(=O)C2C1C=CC(C(O)c1ccc(F)cc1)N2Nc1ccc(Cl)cc1Cl (centres undefined) | 0.615 (inactive)
4 | O=C(NCC(F)(F)F)[C@@H]1c2ccccc2C(=O)N(Cc2cc(C(F)(F)F)cc(C(F)(F)F)c2)[C@H]1c1ccc(CO)cc1 | 0.0323 (inactive)
5 | C=CCNC(=O)[C@H]1[C@@H]2C(=O)O[C@@H](c3ccccc3)[C@@H](c3ccccc3)N2[C@@H](c2ccc(O)cc2)[C@]12C(=O)N(C(=O)OCCOC)c1ccc(C#Cc3ccc(OC)cc3)cc12 | 1.28 (inactive)
6 | COCCOC(=O)N1C(=O)[C@@]2(c3cc(C#CCNC(N)=O)ccc31)[C@H](C(N)=O)[C@H]1C(=O)O[C@H](c3ccccc3)[C@H](c3ccccc3)N1[C@@H]2c1ccc(O)cc1 | -0.132 (inactive)
7 | CC(C)(C)OC(=O)CC[C@@]1(C(N)=O)N=C(c2ccc(OCCCO)cc2)O[C@@H]1c1ccccc1CN=[N+]=[N-] | 5.68 (inactive)
8 | COC(=O)[C@@]1(Cc2ccc(F)cc2)[C@H]2c3cc(C(=O)N(C)C)n(CCF)c3C[C@H]2CN1C(=O)c1ccccc1 | -0.771 (inactive)
9 | COc1ccc(C(=O)Nc2cccc(CN3C(=O)[C@]4(O[C@H](CC(=O)N(CCO)Cc5ccccc5)[C@@H]([Si](C)(C)c5ccc(OC)cc5)[C@@H]4C)c4ccccc43)c2)cc1 | 0.614 (inactive)
